What all share (experiment): NCI-60 one-dose screen, 48 h (100 = growth as untreated, 0 = no growth, -100 = all killed)
In test [1] the test system is NCI-H23 lung. The settings on record: 10 µM unless noted.
Test [2] concerns NCI-H226 lung. Particulars: 10 µM unless noted.
The subject of test [3] is NCI-H322M lung. The settings on record: 10 µM unless noted.
Test [4] deals with NCI-H460 lung. Particulars: 10 µM unless noted.
Test [5] deals with HOP-92 NSCLC. The settings on record: 10 µM.
Test [6] relates to NCI-H522 lung. The settings on record: 10 µM.
For test [7], the system named is A549/ATCC NSCLC. The settings on record: 10 µM unless noted.
The subject of test [8] is 786-0 renal. Particulars: 10 µM unless noted.
The subject of test [9] is COLO 205 colon. Particulars: 10 µM unless noted.
Test [10] has as its system DU-145 prostate. Particulars: 10 µM unless noted.
For test [11], the system named is MALME-3M melanoma. The settings on record: 10 µM unless noted.
The test system of test [12] is MDA-MB-231 breast. The settings on record: 10 µM unless noted.
The test system of test [13] is RXF 393 renal. Particulars: 10 µM unless noted.
For test [14], the system named is SF-268 CNS. The settings on record: 10 µM unless noted.
The test system of test [15] is SF-295 CNS. The settings on record: 10 µM unless noted.
For test [16], the system named is SF-539 CNS. The settings on record: 10 µM unless noted.
Test [17] concerns UACC-257 melanoma. Particulars: 10 µM unless noted.
The subject of test [18] is M14 melanoma. Particulars: 10 µM unless noted.
For test [19], the system named is K-562 leukemia. Particulars: 10 µM unless noted.

Molecules are shown by their SMILES. The panel holds about 83,000 compounds, 20% with a hit somewhere; the sample as a whole holds those more often.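 Method: cells in 96-well plates; compound added at one concentration; 48 h incubation; percent growth measured; values under 10 scored active.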 Values without a mark were called inactive. The source made the active and inactive calls.

With `Cc1c(CN(C)C)cc(C(C)C)cc1C(C)C`, the growth was 102% in test [1]; 93.5% in [2]; 129% in test [3]; 111% in test [4]; 129% in test [5]; 85% in test [6]. The growth in test [7] is 101%; in [8], 103%; in test [9] it was 131%; in test [10] it was 113%; in test [11], 124%; in test [12], 104%. In addition, the growth in [13] was 112%; in test [14], 111%; in test [15] it was 116%; in [16], 118%; in test [17], 108%; in [18], 108%.
For the compound `COc1ccc(/C=C(/C(=O)N2CCN(c3ccc(C)cc3)CC2)c2cc(OC)c(OC)c(OC)c2)cc1N`, the growth in test [1] was 38.1%; in [2], 98.3%; in test [3] it was 43.7%; in [4], 5.51% (active); in test [5], 17.6%; in test [6], -12.8% (active). The growth in [7] is 23.1%; in [8], 18.5%; in test [9], -43.9% (active); in test [10] it was 5.56% (active); in [19] it was 11.2%; in [12], 33.6%. Besides, the growth in test [13] was 55.2%; in [14] it was 25.6%; in test [15], 15.4%; in [16], -4.4% (active); in test [17], 73.8%; in test [18], 3.96% (active).
Consider `COc1ccc(C(=O)CN2C(=O)NC(c3ccccc3)(c3ccccc3)C2=O)cc1`, for which the growth in [1] was 103%; in test [2], 93.2%; in test [3], 110%; in test [4], 102%; in test [5], 71.5%; in test [6] it was 96.5%. The growth in test [7] was 103%; in test [8], 109%; in [9], 115%; in test [10], 116%; in test [11] it was 108%; in [12], 106%. The growth in test [13] is 105%; in test [14] it was 101%; in test [15], 98.8%; in [16] it was 92.9%; in test [17] it was 98.7%; in test [18] it was 103%.
Regarding `C[C@@H](c1ccc2c(c1)[nH]c1ccc(Cl)cc12)c1nc2ccccc2[nH]1`, the growth in test [1] was 91.2%; in test [2], 95.3%; in test [3], 87.3%; in [4] it was 101%; in test [5] it was 120%; in test [6] it was 78.7%. Further, the growth is 104% in [7]; 103% in [8]; 123% in test [9]; 103% in [10]; 82% in [19]; 88.1% in test [12]. Also, the growth in test [13] was 105%; in test [14], 87.3%; in test [15] it was 93.5%; in test [16], 98.7%; in [17], 106%; in test [18] it was 111%.
Consider `COc1nc(OC)nc(-c2cc(C(=O)c3ccc(Br)cc3)n3cc(C)cc(C)c23)n1`, for which the growth is 48.1% in test [1]; 34.3% in [2]; 81.8% in test [3]; 34.8% in test [4]; 33.9% in [5]; 57.7% in test [6]. Further, the growth in test [7] was 51.3%; in [8], 12%; in test [10] it was 76.3%; in test [19], 91.1%; in test [11], 54.1%; in test [12], 49.8%. Also, the growth in test [13] was 11.9%; in test [14], 55.4%; in test [15] it was 48.7%; in [16] it was 26.2%; in [17], 94.8%; in test [18], 90.3%.
Turning to `CC1(c2ccc(Br)cc2)NC(=O)NC1=O` (centres undefined), the growth in test [1] is 105%; in [2] it was 110%; in [3], 103%; in [4], 104%; in test [5], 89.6%; in [6], 102%. The growth in [7] was 93.3%; in [8], 96%; in test [9], 113%; in [10], 111%; in [11], 113%; in test [12] it was 105%. In addition, the growth is 112% in [13]; 98.4% in [14]; 110% in [15]; 100% in test [16]; 98.4% in test [17]; 103% in test [18].
Turning to `COc1ccc(Cn2cc3c(c2-c2ccccc2)CCc2cnoc2-3)cc1N`, the growth in [1] was 20.5%; in test [2] it was 13%; in test [3], 35%; in test [4], -4.24% (active); in test [5], 64.1%; in test [6] it was 33.8%. Also, the growth in [7] is 29.4%; in test [8], 38.8%; in test [9], -24.7% (active); in [10], 13.7%; in test [19], 14.8%; in test [12], 15.2%. For the same compound, the growth in test [13] is 15.2%; in test [14] it was 28.7%; in [15], -19.7% (active); in test [16] it was -13.1% (active); in test [17], 63.2%; in test [18], 18.2%.
For the compound `CCOC(=O)c1cc(C(=O)c2ccc(Br)cc2)n2cc(C)cc(C)c12`, the growth in test [1] is 95.2%; in test [2] it was 87.2%; in [3] it was 96.7%; in test [4], 95.9%; in test [5], 77.9%; in test [6], 77.3%. Further, the growth was 75.7% in test [7]; 96.3% in test [8]; 100% in [10]; 99% in test [19]; 96.1% in test [11]; 79.8% in [12]. Besides, the growth was 64.2% in [13]; 97.2% in [14]; 100% in test [15]; 87.3% in test [16]; 87.2% in test [17]; 94.2% in test [18].
